The source of these data is PubChem BioAssay (NCI).

The nature of assay [1]: NCI Yeast Anticancer Drug Screen. Data for the rad50 strain (AID 155).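 Further: 0% = growth of vehicle-only cultures of the same strain.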 As to conditions: S. cerevisiae rad50 strain growth inhibition; at 50.0 µM; stronger effect = higher value. An outline of the steps: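 Yeast carrying a defined DNA repair defect were exposed to test compounds, and growth was compared with vehicle-treated controls to give percent inhibition.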
Assay [2] is described as follows: NCI Yeast Anticancer Drug Screen. Data for the mec2-1 strain (AID 157). Conditions: S. cerevisiae mec2-1 strain, at 50.0 µM, stronger effect = higher value. An outline of the steps:
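Using mec2-1 yeast: add compound, measure growth, express inhibition versus vehicle-treated cultures.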

Assay [3] in a line: NCI Yeast Anticancer Drug Screen. Data for the sgs1 mgt1 strain (AID 161).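 Further: 0% = growth of cultures given vehicle only.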 As to conditions: S. cerevisiae sgs1 mgt1 strain, at 50.0 µM, stronger effect = higher value. In a few lines: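 Yeast cells carrying a defined DNA-repair defect were exposed to test compounds. Growth inhibition was measured relative to vehicle-treated controls.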
The nature of assay [4]: NCI Yeast Anticancer Drug Screen. Data for the cln2 rad14 strain (AID 165).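 Further: 0% = growth equal to vehicle treated cultures.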 As to conditions: S. cerevisiae cln2 rad14 strain, at 50.0 µM, stronger effect = higher value. In a few lines:
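Yeast strain cln2 rad14, bearing defects in cell cycle control and DNA repair, serves as the test system; values reflect growth inhibition compared with vehicle.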

Assay [5] in a line: NCI Yeast Anticancer Drug Screen. Data for the bub3 strain (AID 167). Conditions: S. cerevisiae bub3 mutant strain, at 50.0 µM, stronger effect = higher value. In a few lines: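 Compounds were applied to a genetically altered yeast strain carrying a cell-cycle control defect. Growth inhibition was scored against vehicle-treated controls.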
A short description of assay [6]: NCI Yeast Anticancer Drug Screen. Data for the mlh1 rad18 strain (AID 175). As to conditions: S. cerevisiae mlh1 rad18 strain growth inhibition; at 50.0 µM; stronger effect = higher value. An outline of the steps:
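Steps: expose repair-defective yeast to compound; measure growth; express inhibition against vehicle-treated controls.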

Compounds without any hit were thinned out: in the full panel of roughly 79,000, 15% have a hit. Unmarked numbers belong to inactive results. Activity calls are given as the source filed them. No stated cut-off is given here; in the data, active means growth inhibition above about 70%; inactive means the rest.

In the case of `COC(=O)OC/C=C\COC(=O)OC`, the growth inhibition is 5.8% in assay [1]; -4.05% in assay [2]; -13.6% in assay [3]; -11.4% in assay [4]; 4.55% in assay [5]; 13.6% in assay [6].

Turning to `CCC(C)CC(O)CC(C)C` (stereo unspecified), the growth inhibition in assay [1] is 13.9%; in assay [2], 8.85%; in assay [3], 1.2%; in assay [4] it was 12.7%; in assay [5], 2.65%; in assay [6], 13%.

As to `O=S1(=O)C=CC(N/N=C\c2ccc3ccccc3n2)=C1`, the growth inhibition was 4.8% in assay [1]; -11.1% in assay [2]; -4.45% in assay [3]; -36.8% in assay [4]; 9.7% in assay [5]; -7.25% in assay [6].

As for `O=[N+]([O-])C(/C=C(\Cl)[N+](=O)[O-])=C(N1CCCCC1)N1CCCCC1`, the growth inhibition was 10.8% in assay [1]; -1.8% in assay [2]; 5.85% in assay [3]; -5.55% in assay [4]; 26.2% in assay [5]; 18.1% in assay [6].

Turning to `Brc1ccc(C2NC(c3ccccc3)c3c(ccc4ccccc34)O2)cc1` (stereo unspecified), the growth inhibition in assay [1] is 90% (active); in assay [2] it was 77.7% (active); in assay [3], 90.9% (active); in assay [4] it was 61.2%; in assay [5] it was 52.3%; in assay [6] it was 86.4% (active).

Regarding `Cn1c(N)c(-n2[nH]c(=O)n(-c3ccccc3)c2=O)c(=O)n(C)c1=O`, the growth inhibition in assay [1] is -20.6%; in assay [2] it was 15.3%; in assay [3], -3.25%; in assay [4], -14.8%; in assay [5], 14.6%; in assay [6], 18.1%.

Turning to `O=c1nc(NO)cnn1C1OC(CO)C(O)C1O` (stereo unspecified), the growth inhibition in assay [1] was 13.7%; in assay [2], -0.2%; in assay [3], 16.4%; in assay [4], -26.4%; in assay [5] it was -11.8%; in assay [6] it was 11.7%.

On to `c1ccc(CCN(CCc2ccccn2)CCc2ccccn2)nc1`, for which the growth inhibition was -5.85% in assay [1]; -13.6% in assay [2]; 0.35% in assay [3]; 0.3% in assay [4]; 3% in assay [5]; 18% in assay [6].

As for `CCCCCCCC/C=C\CCCCCCC(F)C(=O)O` (stereo unspecified), the growth inhibition in assay [1] is 25.4%; in assay [2], 4.55%; in assay [3], 16.2%; in assay [4], 6.1%; in assay [5] it was -11.8%; in assay [6], -43%.

Take `CC(C)CC(NC(=O)C(CS)NC(=O)CN1C(=O)CCC1=O)C(N)=O` (stereo unspecified): the growth inhibition in assay [1] was 15.1%; in assay [2] it was -2.5%; in assay [3] it was 4.65%; in assay [4], -17.1%; in assay [5] it was 13.3%; in assay [6], 19.8%.

With `COc1nc(Cl)nc(C(N)=O)c1N`, the growth inhibition in assay [1] was 7.95%; in assay [2] it was 9.9%; in assay [3], -11.5%; in assay [4], -11.1%; in assay [5] it was -2.65%; in assay [6] it was -4.85%.

As to `CN(C)/C=C(/N=C(C#N)C#N)C1OCCO1`, the growth inhibition in assay [1] was 4.1%; in assay [2] it was 8.55%; in assay [3] it was -2.55%; in assay [4], -27.1%; in assay [5] it was 3.8%; in assay [6] it was -1.7%.

Turning to `CCCCNC(=O)Nc1cc(C)ccc1C`, the growth inhibition in assay [1] was -0.4%; in assay [2], 1.95%; in assay [3] it was -0.7%; in assay [4], -9.75%; in assay [5], 8.2%; in assay [6], 2.1%.

For `CC(=O)Nc1cc([N+](=O)[O-])c2[nH]c(=O)c3ccccc3c2c1`, the growth inhibition in assay [1] was -7.7%; in assay [2], -6.7%; in assay [3], -12.4%; in assay [4], -9.45%; in assay [5] it was -3.2%; in assay [6] it was -0.15%.

On to `COc1ccc(C(=O)CCN(C)C)cc1`, for which the growth inhibition in assay [1] is 15.6%; in assay [2] it was -5.85%; in assay [3], -7.65%; in assay [4], -11.3%; in assay [5], -7.5%; in assay [6], -4.6%.

Consider `NNC(=O)c1ccc(-c2ccc[nH]2)[nH]1`, for which the growth inhibition in assay [1] is 10.7%; in assay [2], 0.7%; in assay [3], -20.9%; in assay [4], -75.5%; in assay [5], -14.4%; in assay [6] it was 5%.

For the compound `Cc1ccc(S(=O)(=O)Oc2nc3ccccc3nc2N(S(=O)(=O)c2ccc(C)cc2)S(=O)(=O)c2ccc(C)cc2)cc1`, the growth inhibition in assay [1] is -9.8%; in assay [2], -1.3%; in assay [3] it was 1.3%; in assay [4], 10%; in assay [5], 5.95%; in assay [6], 17.7%.

As for `O=C1OC2C(O)C(N(O)c3ccccc3)OC2[C@@H]1O` (stereo partly specified), the growth inhibition is 1.85% in assay [1]; 17.5% in assay [2]; 21.9% in assay [3]; 9.2% in assay [4]; 21.8% in assay [5]; 15.1% in assay [6].

On to `CCCCCCn1c(=O)c(N(C)C)c(C)n(C)c1=O`, for which the growth inhibition in assay [1] was -36.1%; in assay [2] it was -3.5%; in assay [3] it was -9.05%; in assay [4], 46%; in assay [5], 17.7%; in assay [6] it was -23.4%.

Turning to `CC(=O)CCC1(C)CCCC(C)(C)CC1=O` (stereo unspecified), the growth inhibition is -1.3% in assay [1]; 5.15% in assay [2]; 3.75% in assay [3]; -9.55% in assay [4]; -28% in assay [5]; -12.2% in assay [6].

As for `O=C(Nc1ccc(S(=O)(=O)NC2CCCCC2)cc1)Oc1ccc([N+](=O)[O-])cc1`, the growth inhibition was 32.5% in assay [1]; 3.55% in assay [2]; 18.4% in assay [3]; 10.8% in assay [4]; 8.4% in assay [5]; 19.4% in assay [6].
